Measured values taken from PubChem BioAssay (EPA / NIEHS).
Records with an inconclusive call do not appear. The source made the active and inactive calls. The calls were made as follows, unless noted: active = hit-call score of the fitted dose curve at least 0.9, where 1 is the maximum; inactive = score below 0.9.

Key:
DIO1 (gene 1733) = test: CCTE_GLTED_hDIO1: CCTE's human Deiodinase 1 (DIO1) Inhibition Assay, Great Lakes Toxicology and Ecology Division (GLTED) Lab (AID 2283987; active = hit-call score of the fitted dose curve at least 0.9, where 1 is the maximum;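 also: isolated human DIO1 enzyme in a cell-free setup rather than cells; enzyme activity read as free iodide liberated from substrate via Sandell-Kolthoff colorimetry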)
Summary of the method: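 Cell-free human DIO1 enzyme was incubated with test chemical for 3 h, and iodide released from substrate was measured by Sandell-Kolthoff absorbance. Loss of signal versus DMSO baseline indicated inhibition; plates were run in triplicate.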

[1] = CCTE_Harrill_HTTr_Viability_MCF7: CCTE's 6-hour Cell Viability Assessment for the High-Throughput Transcriptomics (HTTr) Platform, in MCF-7 cells cultured in DMEM + 10% fetal bovine serum, Harrill Lab (AID 2284010)
Summary of the method: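 Cells were dosed with chemicals in an eight-point dilution series, imaged 6 hours later for propidium iodide uptake, and the endpoint was analyzed by bidirectional fitting against DMSO as negative control.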

[2] = CCTE_Harrill_HTTr_Apoptosis_MCF7: CCTE's 6-hour Apoptosis Assessment for the High-Throughput Transcriptomics (HTTr) Platform, in MCF-7 cells cultured in DMEM + 10% fetal bovine serum, Harrill Lab (AID 2284011)
Summary of the method: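 MCF-7 cells in DMEM + 10% fetal bovine serum were exposed to chemicals for 6 hours over an eight-point dilution series. Caspase-3/7 activation was imaged by high content imaging with CellEvent Caspase 3/7 Green; bidirectional fitting used DMSO as baseline.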

[3] = CCTE_Harrill_HTTr_CellCount_MCF7: CCTE's Cell Proliferation Assessment for the High-Throughput Transcriptomics (HTTr) Platform, Harrill Lab (AID 2284012; active = hit-call score of the fitted dose curve at least 0.9, where 1 is the maximum;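 also: count of Hoechst-stained nuclei per well by high-content imaging in MCF-7 cells; cells exposed to compound for six hours; intended direction is loss of nuclei count meaning fewer cells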)
Summary of the method: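 Chemicals in eight-point dilution series are added to MCF-7 cells for six hours, nuclei are stained with Hoechst and imaged, and per-well nuclei counts are fitted in both directions relative to DMSO controls.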

[4] = target: Nucleoli Translocation, AR (gene 367) (UniProt P10275); test: UPITT_HCI_U2OS_AR_TIF2_Nucleoli_Antagonist: University of Pittsburgh U2OS Androgen Receptor-Transcriptional Intermediary Factor 2 (AR-TIF2) Antagonism High Content Imaging Assay for Nucleoli Translocation (AID 2283997; active = hit-call score of the fitted dose curve at least 0.9, where 1 is the maximum)
Summary of the method: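 Measured quantity was AR-RFP fluorescence localized to nucleoli in engineered U2OS cells also bearing TIF2-GFP, acquired on automated high-content imagers. Primary testing used 20 uM compound; actives were confirmed in triplicate wells.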

[5] = target: Nucleoli Translocation, AR (gene 367) (UniProt P10275); test: UPITT_HCI_U2OS_AR_TIF2_Nucleoli_Agonist: University of Pittsburgh U2OS Androgen Receptor-Transcriptional Intermediary Factor 2 (AR-TIF2) Agonism High Content Imaging Assay for Nucleoli Translocation (AID 2283998; active = hit-call score of the fitted dose curve at least 0.9, where 1 is the maximum)
Summary of the method: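 Cells express human AR fused to red fluorescent protein and TIF2 fused to GFP. Red fluorescence in the nucleolar region was quantified by high-content imaging and fitted as gain-of-signal against a DMSO baseline. Compounds were tested at 0.195 to 50 uM final (0.5% DMSO).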

[6] = target: Ratio of Nucleoli Translocation and Cytoplasm, AR (gene 367) (UniProt P10275); test: UPITT_HCI_U2OS_AR_TIF2_Nucleoli_Cytoplasm_Ratio_Agonist: University of Pittsburgh U2OS Androgen Receptor-Transcriptional Intermediary Factor 2 (AR-TIF2) Agonism High Content Imaging Assay for Ratio of Nucleoli Translocation and Cytoplasm (AID 2284000; active = hit-call score of the fitted dose curve at least 0.9, where 1 is the maximum;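 also: hits raise the red nucleolar to cytoplasm ratio above vehicle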)
Summary of the method: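 Read-out first: nucleolar-to-cytoplasm ratio of red (AR-RFP) signal, quantified by high-content imaging in U2OS cells co-expressing TIF2-GFP. Activity is scored as signal increase over DMSO. Single-point screening used 20 uM final (0.2% DMSO).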

[7] = CCTE_Simmons_MITO_basal_resp_rate: CCTE's HepG2 Seahorse XF Respirometric Screening Assay at Basal Respiratory State, Simmons Lab (AID 2284001); conditions: actives raise or lower the signal
Summary of the method: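 HepG2 respirometry; 7-pt titration 125 nM–100 uM final; kinetic OCR at 6 min intervals for 72 min; n=3 biological, technical singles; DMSO baseline, gain or loss fit; fenpyroximate (decrease) and 2,4-DNP (increase) controls.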

[8] = CCTE_Simmons_MITO_max_resp_rate: CCTE's HepG2 Seahorse XF Respirometric Screening Assay at Maximal Respiratory State [uncoupled], Simmons Lab (AID 2284002); conditions: actives raise or lower the signal
Summary of the method: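 HepG2 oxygen consumption was read on a Seahorse XF96 after FCCP uncoupler injection, following test compound injection; 7 concentrations, 125 nM–100 uM final, three biological replicates. Bidirectional fitting against DMSO vehicle baseline.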

[9] = CCTE_Simmons_MITO_inhib_resp_rate: CCTE's HepG2 Seahorse XF Respirometric Screening Assay at Inhibited Respiratory State [full ETC block], Simmons Lab (AID 2284006); conditions: actives raise or lower the signal
Summary of the method: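 Compound injected onto HepG2 cells (125 nM–100 uM final, 7 points); FCCP then rotenone/antimycin A added. Oxygen consumption read every 6 min (3 min mix, 3 min measure) for 72 min. Inhibited-state OCR fitted against DMSO.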

[10] = CCTE_Simmons_MITO_viability: CellTiter-Glo Viability Assessment for CCTE's HepG2 Seahorse XF Respirometric Screening Assay [post-hoc], Simmons Lab (AID 2284007; active = hit-call score of the fitted dose curve at least 0.9, where 1 is the maximum;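 as to AC50: cells exposed to chemical for 90 min before the ATP read; actives lower ATP signal relative to DMSO baseline meaning reduced viability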)
Summary of the method: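 After the Seahorse oxygen-consumption sequence (basal, FCCP, rotenone/antimycin A; 72 min total), HepG2 viability was scored as ATP content by bioluminescence. Chemicals ran at seven concentrations up to 100 uM final for 90 min.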

[11] = CCTE_Shafer_MEA_acute_spike_number: CCTE's Neural Acute Assay for Total Number of Spikes, Shafer Lab (AID 2284008);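 as to AC50: curve fitted for decrease in spike count so AC50 reflects inhibitors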
Summary of the method: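 Primary rat cortical neurons on 16-electrode MEA wells; on DIV 13 or 15, 40-min baseline then 40-min recording with compound (0.03-40 uM) at 37 C. Spikes detected at 8x rms noise; percent change versus baseline, DMSO as negative control.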

[12] = CCTE_Shafer_MEA_acute_firing_rate_mean: CCTE's Neural Acute Assay for Mean Firing Rate, Shafer Lab (AID 2284009);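 also: analyzed for loss of signal so actives lower firing rate relative to DMSO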
Summary of the method: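 Percent change in well-mean firing rate was derived from extracellular spikes detected at 8x rms noise (300-5000 Hz band-pass) before and after a 40-min compound exposure. Cultures were primary rat cortical neurons, tested at 0.03-40 uM.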

[13] = CCTE_Shafer_MEA_acute_burst_number: CCTE's Neural Acute Assay for Single-Electrode Bursts, Shafer Lab (AID 2284013)
Summary of the method: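 Spontaneous network activity of primary rat cortical neurons was recorded extracellularly on microelectrode arrays at 37 C, with 40-min periods before and during exposure to 0.03-40 uM compound on DIV 13 or 15.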

[14] = CCTE_Shafer_MEA_acute_burst_duration_mean: CCTE's Neural Acute Assay for Mean Burst Duration, Shafer Lab (AID 2284014);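 also: hits are decreases in mean burst duration relative to DMSO controls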
Summary of the method: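 Read-out is the per-well percent change in mean burst duration (first to last spike within a single-electrode burst) between 40-min recordings before and after compound. Cultures were primary rat cortical neurons on MEAs, dosed at 0.03-40 uM on DIV 13 or 15.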

[15] = CCTE_Shafer_MEA_acute_per_burst_spike_number_mean: CCTE's Neural Acute Assay for Average Number of Spikes Per Burst, Shafer Lab (AID 2284015);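 also: hits are decreases in mean spikes per burst versus baseline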
Summary of the method: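 Rat primary cortical neurons on 48-well MEAs (DIV 13 or 15) were treated with 0.03-40 uM compound at 37 C. Mean spikes per burst over 40 min were recorded before and after exposure and expressed as percent change from baseline, relative to DMSO.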

[16] = CCTE_Shafer_MEA_acute_interburst_interval_mean: CCTE's Neural Acute Assay for Mean Interburst Interval, Shafer Lab (AID 2284016);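 also: percent change of mean interburst interval versus each well's own pre-dose baseline; curves fitted for decrease in interburst interval relative to DMSO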
Summary of the method: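 Rat primary cortical neurons on 48-well MEAs at DIV 13 or 15 were exposed acutely to 0.03-40 uM. Spikes detected at 8x rms noise, 37 C. Mean interburst interval from 40 min recordings expressed as percent change from 40 min pre-treatment baseline.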

[17] = CCTE_Shafer_MEA_acute_burst_percentage_mean: CCTE's Neural Acute Assay for Percentage of Spikes in a Burst, Shafer Lab (AID 2284017);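 as to AC50: curve fitted for loss of signal so potency reflects decreased burst percentage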
Summary of the method: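 Primary rat cortical neurons on 48-well MEA plates, treated on DIV 13 or 15 at 0.03-40 uM. Spikes detected at 8x rms noise at 37C; percent change from 40-min baseline to 40-min post-dose recording, fitted versus DMSO.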

[18] = target: Ratio of Nucleoli Translocation and Cytoplasm, AR (gene 367) (UniProt P10275); test: UPITT_HCI_U2OS_AR_TIF2_Nucleoli_Cytoplasm_Ratio_Antagonist: University of Pittsburgh U2OS Androgen Receptor-Transcriptional Intermediary Factor 2 (AR-TIF2) Antagonism High Content Imaging Assay for Ratio of Nucleoli Translocation and Cytoplasm (AID 2283999; active = hit-call score of the fitted dose curve at least 0.9, where 1 is the maximum;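 also: antagonists lower the DHT-driven ratio of nucleolar to cytoplasmic red signal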)
Summary of the method: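 Human osteosarcoma U2OS line, AR fused to RFP, coactivator TIF2 fused to GFP. Cpds 20 uM final, 0.2% DMSO (screen); 0.195–50 uM final, 0.5% DMSO (CRC). Endpoint: nucleoli/cytoplasm red signal ratio, DHT as baseline, loss-of-signal antagonist mode.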

Measured: AC50

Chain of Nucleoli Translocation, AR (gene 367) (P10275 whole entry, looked up, the tested form may be a part): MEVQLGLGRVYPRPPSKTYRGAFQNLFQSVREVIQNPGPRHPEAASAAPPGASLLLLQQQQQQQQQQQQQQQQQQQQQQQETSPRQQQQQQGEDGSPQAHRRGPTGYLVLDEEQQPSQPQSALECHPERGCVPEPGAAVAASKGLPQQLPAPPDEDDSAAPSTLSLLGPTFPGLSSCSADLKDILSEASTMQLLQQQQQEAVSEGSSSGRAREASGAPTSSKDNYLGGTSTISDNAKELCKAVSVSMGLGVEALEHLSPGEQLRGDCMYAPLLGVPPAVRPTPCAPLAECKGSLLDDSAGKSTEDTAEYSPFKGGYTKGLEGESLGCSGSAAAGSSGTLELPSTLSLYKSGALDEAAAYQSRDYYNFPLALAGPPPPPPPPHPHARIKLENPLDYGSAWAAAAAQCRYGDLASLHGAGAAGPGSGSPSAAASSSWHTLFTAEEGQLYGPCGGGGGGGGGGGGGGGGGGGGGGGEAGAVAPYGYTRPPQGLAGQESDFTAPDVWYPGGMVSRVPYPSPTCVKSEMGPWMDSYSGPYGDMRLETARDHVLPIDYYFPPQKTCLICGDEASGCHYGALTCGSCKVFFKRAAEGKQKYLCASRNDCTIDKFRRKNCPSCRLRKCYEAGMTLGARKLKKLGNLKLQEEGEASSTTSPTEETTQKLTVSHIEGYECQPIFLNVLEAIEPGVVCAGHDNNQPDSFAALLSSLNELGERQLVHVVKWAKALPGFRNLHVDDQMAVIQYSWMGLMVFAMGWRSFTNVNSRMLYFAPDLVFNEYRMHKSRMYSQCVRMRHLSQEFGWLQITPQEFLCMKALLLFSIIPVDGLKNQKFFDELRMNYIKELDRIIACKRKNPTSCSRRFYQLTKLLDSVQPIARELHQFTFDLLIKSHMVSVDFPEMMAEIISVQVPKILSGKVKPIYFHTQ
Chain of Ratio of Nucleoli Translocation and Cytoplasm, AR (gene 367) (P10275 whole entry, looked up, the tested form may be a part): as above

CCOC(=O)O[C@H](C)OC(=O)c1ccc2c(c1)cc(C(=O)NC1CCN(C(C)C)CC1)n2Cc1cc(-c2ccc(Cl)s2)on1
inactive: [3]
active: DIO1 (gene 1733) 97.5 µM | [1] 76.7 µM | [2] 72.2 µM

Cc1occc1C(=O)Nc1ccc(C(=O)N2CCC(F)(F)/C(=C\C(=O)N3CCC(N4CCCCC4)CC3)c3ccccc32)cc1
inactive: [4] | [5] | [6] | [1] | [2] | [3]

Cc1cc2c(cc1C(F)(F)F)N(C(=O)Nc1ccc(Oc3cccnc3C)nc1)CC2
active: [8] 10.9 µM
not listed: DIO1 (gene 1733) | [3] | [4] | [5] | [6] | [18]
inactive: all other assays above

Cc1c2ccccc2c(C)c2c1ccc1ccccc12
active: [4] 50 µM | [7] 17.1 µM | [8] 26.1 µM | [10] 19.4 µM | [11] 20 µM | [12] 20 µM | [16] 7.49 µM | [17] 29.7 µM
not listed: DIO1 (gene 1733)
inactive: all other assays above

CCCC(=O)OCCC(C)C
inactive: [4] | [5] | [18] | [6] | [1] | [2] | [3]

CCN(Cc1cccnc1)C(=O)c1cccc(Cl)c1[C@]1(C)C(=O)N(Cc2ccc(OC)cc2OC)c2ccc(Cl)cc21
active: [7] 2.36 µM | [8] 2.17 µM
inactive: [4] | [5] | [18] | [6] | [9] | [10] | [1] | [2]

CCCCCCCCOC(=O)c1cc(O)c(O)c(O)c1
active: DIO1 (gene 1733) 101 µM | [7] 13.6 µM | [8] 11.5 µM | [11] 4.46 µM | [12] 4.46 µM | [13] 4.91 µM | [17] 5.8 µM
inactive: [9] | [1] | [2] | [3] | [14] | [15] | [16]
